Screening data from PubChem.
ULK1 primary: human ULK1 kinase inhibition, primary screen; 30,000 tested, 1.9% active; O75385; inhibition, % at 5.96 µM; AlphaScreen Atg13 phosphorylation by ULK1, luminescence; in the data active means inhibition above about 43%;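 further: 0% = median of compound wells and 100% = no enzyme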
ASK1 inh: inhibitors of human ASK1 kinase. inhibition, % at 7.44 µM. Q99683. 22,000 tested, 0.99% active. AlphaScreen MKK6 phosphorylation by ASK1, luminescence; in the data active means inhibition above about 35%;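 further: 0% = median of compound wells and 100% = no enzyme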
* marks the source's active call; other numbers are inactive results; / = no result shown. A selection: hits, their analogues and other compounds. The true share with any hit is near 2.4%.

SMILES	ULK1 primary	ASK1 inh
CCCCCCC(=O)O[C@H]1CC[C@H]2[C@@H]3CCC4=CC(=O)CC[C@]4(C)[C@H]3CC[C@]12C	1	/
O=C(Cl)c1cccs1	7	/
Cl/C=C/C[N+]12CN3CN(CN(C3)C1)C2	0	/
CC(C)(C)C(=O)OCCl	8	/
CN1C[C@H](C(=O)N[C@]2(C)O[C@@]3(O)C4CCCN4C(=O)[C@H](Cc4ccccc4)N3C2=O)C=C2c3cccc4[nH]cc(c34)C[C@H]21 (stereo partly specified)	23	/
CN(C)[C@@H]1C(=O)C(C(N)=O)=C(O)[C@@]2(O)C(=O)C3=C(O)c4c(O)cccc4[C@@](C)(O)[C@H]3[C@H](O)[C@@H]12	51*	/
CCC(CO)NC(=O)[C@@H]1C=C2c3cccc4[nH]cc(c34)C[C@H]2N(C)C1 (stereo partly specified)	53*	/
CCN1CCN(c2c(Cl)cccc2NC(C)=O)CC1	0	3
